Data published in PubChem BioAssay.
The source made the active and inactive calls.

What was measured:
Albumin (Bos taurus) = Albumin (Bos taurus) (UniProt P02769); assay: bovine serum albumin binders on microarray, profiling panel, artefact control for SMM control protein annotation, biochemical, small-molecule microarray, Alexa647 label, 635/667 nm fluorescence (AID 1118); conditions: BSA-A647 binding, fluorescence 635 nm, higher = more signal;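 note: score merges 667 nm emission intensity and signal-to-noise per printed compound spot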
[1] = small-molecule microarray binders of probe aXIP, primary screen, biochemical, NeuroSMM set, 635/667 nm fluorescence (AID 1119); conditions: higher = more signal, called active from +8 up or from −8 down;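 note: probe is the protein aXip251-270 applied at 1 µg/mL to compound-printed slides; binding of probe to printed compounds measured as 667 nm fluorescence plus signal to noise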
[2] = small-molecule binders of probe aNOTCH3, primary screen, biochemical, small-molecule microarray, 635/667 nm fluorescence (AID 1120); conditions: higher = more signal;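 note: probe is a biotin-tagged antibody raised against NOTCH3 rather than NOTCH3 protein; score merges spot fluorescence near 667 nm with spot signal to noise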
[3] = small-molecule binders of probe aNOTCH2, primary screen, biochemical, small-molecule microarray, 635/667 nm fluorescence (AID 1121); conditions: higher = more signal;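 note: score merges feature fluorescence read at 667 nm with its signal to noise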
[4] = target: Carbonic anhydrase 2 (Homo sapiens) (UniProt P00918); assay: CAII small-molecule binders, profiling panel, biochemical, small-molecule microarray, Alexa647-labelled CAII (AID 1122); conditions: CAII-A647 binding fluorescence, higher = more signal
[5] = COS7 lysate on small-molecule microarray, probe aHis, 635 nm (AID 1123); conditions: COS7 cell lysate, fluorescence, higher = more signal;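 note: z-score combines 667nm fluorescence intensity with signal-to-noise per printed compound spot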
[6] = compound binding in COS7 lysate, probe aLAP1, primary screen, cell lysate, small-molecule microarray (AID 1124); conditions: probe aLAP1, fluorescence, higher = more signal;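 note: lysate comes from COS7 cells expressing LAP1 and is applied at 0.3 µg/mL; score merges spot fluorescence near 667 nm with signal-to-noise over triplicate slides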
Sam68 (KHDRBS1) = assay: Sam68 small-molecule binders, primary screen, biochemical, small-molecule microarray, 635 nm fluorescence (AID 1125); conditions: small-molecule microarray binding, higher = more signal;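 note: score merges 667 nm channel intensity with signal to noise over triplicate slides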
[7] = system: Chordin-like protein 2 (CHRDL2); assay: CHRDL2 small-molecule binders, primary screen, biochemical, small-molecule microarray, 635 nm fluorescence (AID 1126); conditions: small-molecule microarray binding, fluorescence 635 nm; higher = more signal;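 note: printed compound slides probed with Chrdl2 protein at 4 µg/mL for 1 h at 4 C; score merges 667 nm emission intensity with signal to noise over three replicate slides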
[8] = target: Concanavalin-A (Canavalia ensiformis) (UniProt P02866); assay: ConA small-molecule binders, primary screen, artefact control for SMM control protein annotation, biochemical, small-molecule microarray, Alexa647 label, 635 nm (AID 1127); conditions: ConA-A647 binding fluorescence, higher = more signal;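 note: z combines 667 nm emission intensity with signal-to-noise across three replicate slides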
[9] = anti-His antibody binders, primary screen, artefact control for SMM control protein annotation, biochemical, small-molecule microarray, 635 nm fluorescence (AID 1128); conditions: anti-His Alexa647 antibody binding, higher = more signal;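 note: score merges feature fluorescence with signal-to-noise for each printed compound spot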
[10] = system: Human papillomavirus type 1a E7 protein (residues 1-88); assay: HPV1a E7 small-molecule binders, primary screen, biochemical, small-molecule microarray, residues 1-88, 635 nm (AID 1129); conditions: small-molecule microarray binding, fluorescence 635 nm; higher = more signal
[11] = target: Focal adhesion kinase 1 (Homo sapiens) (UniProt Q05397); assay: small-molecule microarray binders of FAK, primary screen, biochemical, 635/667 nm fluorescence, BSA, DTT (AID 1130); conditions: PTK2 binding, 635 nm fluorescence, higher = more signal;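 note: composite of spot emission at 667 nm and signal to noise over triplicate slides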
[12] = system: Fibrinogen (Alexa647-labelled); assay: fibrinogen binders on compound microarrays, profiling panel, artefact control for SMM control-protein annotation, biochemical, small-molecule microarray, 635/667 nm fluorescence (AID 1131); conditions: fibrinogen-A647 binding fluorescence, higher = more signal;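 note: z-score merges 667 nm fluorescence with per-spot signal-to-noise over triplicate slides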
[13] = target: Follistatin (Homo sapiens) (UniProt P19883); assay: follistatin binders on small-molecule microarrays, primary screen, biochemical, small-molecule microarray, 635/667 nm fluorescence (AID 1132); conditions: FST binding, 635 nm fluorescence, higher = more signal
[14] = target: Fibroblast growth factor 2 (Homo sapiens) (UniProt P09038); assay: FGF2 binders on small-molecule microarrays, primary screen, biochemical, small-molecule microarray, 635/667 nm fluorescence (AID 1133); conditions: small-molecule microarray binding, FGF2, fluorescence 635/667; higher = more signal
[15] = mitochondrial membrane potential change in A549 cells, profiling panel, cell-based, JC-1 fluorescence, basal, 24 h, 100 nL (AID 1138); conditions: higher = more signal;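 note: A549 lung adenocarcinoma cells under basal conditions with no added stimulus; test concentration not given here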
Lefty1 = Lefty1 binders on small-molecule microarrays, primary screen, biochemical, small-molecule microarray, 635/667 nm fluorescence (AID 1139); conditions: small-molecule microarray binding, fluorescence 635/667; higher = more signal
[16] = system: wheat germ agglutinin (Triticum aestivum), Alexa647-labelled; assay: wheat germ agglutinin binders on compound microarrays, profiling panel, artefact control for SMM control-protein annotation, biochemical, small-molecule microarray, 635/667 nm fluorescence (AID 1140); conditions: WGA-A647 binding, 635 nm fluorescence, higher = more signal;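 note: score merges 667 nm feature emission with signal to noise over triplicate slides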
[17] = target: Luciferin 4-monooxygenase (Photinus pyralis) (UniProt P08659); assay: firefly luciferase enzyme inhibitors, primary screen, biochemical, luminescence, purified enzyme, 2006 set (AID 1141); conditions: SteadyGlo luminescence, 30 min, higher = more signal, called active from +8 up or from −8 down;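 note: cell-free assay with purified firefly luciferase at 100 ng per well in PBS; test concentration not given here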
Chain of Luciferin 4-monooxygenase (Photinus pyralis) (P08659 whole entry, looked up): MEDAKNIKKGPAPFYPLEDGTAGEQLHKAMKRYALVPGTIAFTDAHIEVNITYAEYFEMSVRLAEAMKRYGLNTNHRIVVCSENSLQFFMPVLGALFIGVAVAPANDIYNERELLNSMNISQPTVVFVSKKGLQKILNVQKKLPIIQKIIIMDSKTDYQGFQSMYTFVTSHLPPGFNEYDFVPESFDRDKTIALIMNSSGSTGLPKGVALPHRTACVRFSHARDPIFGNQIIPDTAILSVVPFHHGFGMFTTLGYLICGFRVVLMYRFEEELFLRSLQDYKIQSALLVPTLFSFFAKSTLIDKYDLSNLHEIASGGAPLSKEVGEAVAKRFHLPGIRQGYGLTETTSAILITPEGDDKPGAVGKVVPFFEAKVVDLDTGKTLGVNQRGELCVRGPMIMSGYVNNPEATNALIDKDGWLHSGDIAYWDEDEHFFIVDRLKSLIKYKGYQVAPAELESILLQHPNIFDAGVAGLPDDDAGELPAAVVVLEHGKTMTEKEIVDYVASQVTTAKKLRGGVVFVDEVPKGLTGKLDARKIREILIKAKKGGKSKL

Chain of Follistatin (Homo sapiens) (P19883 whole entry, looked up): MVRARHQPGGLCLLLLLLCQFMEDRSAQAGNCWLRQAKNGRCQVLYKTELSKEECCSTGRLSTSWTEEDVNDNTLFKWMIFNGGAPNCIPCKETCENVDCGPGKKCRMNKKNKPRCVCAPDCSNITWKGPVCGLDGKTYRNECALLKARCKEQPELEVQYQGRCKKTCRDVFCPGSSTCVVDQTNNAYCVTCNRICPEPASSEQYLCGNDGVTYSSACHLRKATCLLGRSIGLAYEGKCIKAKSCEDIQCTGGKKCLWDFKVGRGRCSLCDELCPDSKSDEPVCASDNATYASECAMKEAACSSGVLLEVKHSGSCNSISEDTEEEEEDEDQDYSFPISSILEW
Chain of Albumin (Bos taurus) (P02769 whole entry, looked up): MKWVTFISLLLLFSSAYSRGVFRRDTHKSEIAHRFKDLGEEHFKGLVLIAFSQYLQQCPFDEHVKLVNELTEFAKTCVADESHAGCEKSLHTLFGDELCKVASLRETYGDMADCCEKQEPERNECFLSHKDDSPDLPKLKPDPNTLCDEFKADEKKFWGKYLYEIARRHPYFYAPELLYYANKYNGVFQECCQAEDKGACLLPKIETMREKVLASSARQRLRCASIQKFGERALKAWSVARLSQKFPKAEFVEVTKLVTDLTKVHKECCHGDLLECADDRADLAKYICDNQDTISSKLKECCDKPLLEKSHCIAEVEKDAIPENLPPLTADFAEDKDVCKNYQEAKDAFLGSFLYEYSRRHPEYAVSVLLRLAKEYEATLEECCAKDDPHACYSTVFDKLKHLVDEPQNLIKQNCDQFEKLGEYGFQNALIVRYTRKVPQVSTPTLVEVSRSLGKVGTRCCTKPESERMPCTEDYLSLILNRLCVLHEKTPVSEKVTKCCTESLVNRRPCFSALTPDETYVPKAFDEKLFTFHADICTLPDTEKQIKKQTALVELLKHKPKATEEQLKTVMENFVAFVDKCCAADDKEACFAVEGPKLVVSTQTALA
Chain of Fibroblast growth factor 2 (Homo sapiens) (P09038 whole entry, looked up): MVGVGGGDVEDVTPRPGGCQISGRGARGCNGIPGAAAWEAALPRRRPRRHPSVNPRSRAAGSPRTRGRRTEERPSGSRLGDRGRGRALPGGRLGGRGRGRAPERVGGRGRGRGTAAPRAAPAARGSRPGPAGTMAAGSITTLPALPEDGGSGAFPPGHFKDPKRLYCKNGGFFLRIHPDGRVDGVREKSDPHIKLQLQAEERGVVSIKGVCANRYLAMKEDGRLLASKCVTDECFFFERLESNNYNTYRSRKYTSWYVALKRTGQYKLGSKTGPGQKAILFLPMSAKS
Chain of Focal adhesion kinase 1 (Homo sapiens) (Q05397 whole entry, looked up): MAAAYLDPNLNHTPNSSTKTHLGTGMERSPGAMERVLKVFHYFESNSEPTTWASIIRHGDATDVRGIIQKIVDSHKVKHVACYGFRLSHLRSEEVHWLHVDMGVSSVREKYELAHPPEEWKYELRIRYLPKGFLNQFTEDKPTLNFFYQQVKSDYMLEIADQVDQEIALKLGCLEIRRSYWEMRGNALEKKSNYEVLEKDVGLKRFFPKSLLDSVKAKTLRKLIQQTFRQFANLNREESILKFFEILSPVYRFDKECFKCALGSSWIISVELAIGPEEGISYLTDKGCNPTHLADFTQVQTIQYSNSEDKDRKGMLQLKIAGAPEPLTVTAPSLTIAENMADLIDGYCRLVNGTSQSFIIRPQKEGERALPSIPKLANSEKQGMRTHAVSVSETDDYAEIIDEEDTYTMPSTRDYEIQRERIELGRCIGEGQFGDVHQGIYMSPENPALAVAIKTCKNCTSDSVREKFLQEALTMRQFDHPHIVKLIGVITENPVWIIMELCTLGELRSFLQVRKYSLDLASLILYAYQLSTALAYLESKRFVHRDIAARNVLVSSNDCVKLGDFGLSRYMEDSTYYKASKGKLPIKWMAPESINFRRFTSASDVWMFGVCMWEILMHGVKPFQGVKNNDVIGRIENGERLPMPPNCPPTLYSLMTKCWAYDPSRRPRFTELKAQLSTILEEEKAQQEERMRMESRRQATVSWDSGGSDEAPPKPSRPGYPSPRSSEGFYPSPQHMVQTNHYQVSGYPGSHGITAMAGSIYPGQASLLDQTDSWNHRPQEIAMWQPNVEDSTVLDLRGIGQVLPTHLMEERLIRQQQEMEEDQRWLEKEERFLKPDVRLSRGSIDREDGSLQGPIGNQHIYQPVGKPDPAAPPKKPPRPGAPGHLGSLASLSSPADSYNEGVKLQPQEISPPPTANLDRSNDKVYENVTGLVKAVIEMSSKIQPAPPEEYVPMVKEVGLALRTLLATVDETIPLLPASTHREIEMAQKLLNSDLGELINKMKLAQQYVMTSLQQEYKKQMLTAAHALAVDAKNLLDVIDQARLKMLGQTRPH
Chain of Concanavalin-A (Canavalia ensiformis) (P02866 whole entry, looked up): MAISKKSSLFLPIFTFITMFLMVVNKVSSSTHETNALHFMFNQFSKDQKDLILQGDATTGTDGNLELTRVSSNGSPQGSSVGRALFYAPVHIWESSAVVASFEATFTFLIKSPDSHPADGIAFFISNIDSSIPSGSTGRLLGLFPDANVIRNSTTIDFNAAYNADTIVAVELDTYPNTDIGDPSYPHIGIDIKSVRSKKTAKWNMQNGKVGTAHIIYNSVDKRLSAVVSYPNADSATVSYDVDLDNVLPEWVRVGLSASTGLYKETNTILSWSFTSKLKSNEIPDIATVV

| SMILES | composite z-score (Albumin (Bos taurus)) | composite Z-score [1] | composite z-score [2] | composite z-score [3] | composite z-score [4] | composite z-score [5] | composite z-score [6] | composite z-score (Sam68 (KHDRBS1)) | composite z-score [7] | composite z-score [8] | composite z-score [9] | composite z-score [10] | composite z-score [11] | composite z-score [12] | composite z-score [13] | composite z-score [14] | z-score [15] | composite z-score (Lefty1) | composite z-score [16] | z-score [17] |
| --- | --- | --- | --- | --- | --- | --- | --- | --- | --- | --- | --- | --- | --- | --- | --- | --- | --- | --- | --- | --- |
| CC(C)=CCCC(C)=CCON=C1C[C@@H](O)[C@@H](O)[C@@H]2[C@@H]3C(=O)N(c4cccc(Oc5ccccc5)c4)C(=O)[C@@H]3CC[C@@H]12 | 0.633 | -0.174 (inactive) | -0.0026 | -0.0686 | 0.112 | 0.956 | -0.0676 | 0.877 | 0.418 | 0.0876 | 0.0079 | 0.929 | 1.58 | 0.589 | 0.612 | 0.207 | -0.82 | 0.514 | 0.0969 | 0.775 (inactive) |
| CCC1=NOC(CCC2CC(OC(=O)NCc3cccc4c3OCO4)CC3(CCCC(COC(=O)NCCc4ccccc4OC)O3)O2)C1 (stereo not given) | 0.946 | 0.632 (inactive) | 0.134 | -0.122 | 0.45 | 1.24 | 0.19 | 1.31 | -0.14 | 0.722 | 0.0887 | 1.19 | 0.494 | 0.155 | 0.505 | 0.297 | 1.41 | -0.0134 | 0.703 | 0.412 (inactive) |
| COc1ccc(O[C@@H]2[C@H](O)CO[C@H]2C=Cc2ccccc2)cc1 | 0.529 | -0.176 (inactive) | -0.0647 | -0.0488 | -0.338 | 0.0177 | -0.798 | 0.116 | -0.28 | -0.283 | 0.326 | -0.437 | 0.051 | 0.173 | -0.117 | 0.117 | 1.66 | -0.208 | 0.0385 | -1.69 (inactive) |
| CC(=O)OC[C@H]1OC(ON=CC[C@@H]2C=C[C@H](OC(C)=O)[C@@H](COC(C)=O)O2)[C@H](OC(C)=O)[C@@H](OC(C)=O)[C@@H]1OC(C)=O (stereo not given in full) | 0.0478 | 0.359 (inactive) | 0.144 | -0.14 | -0.451 | -0.011 | 0.31 | 1.14 | -0.794 | 0.215 | 2.8 | 0.268 | 0.282 | 0.106 | -0.494 | 0.0994 | -0.99 | -0.101 | -0.223 | 1.11 (inactive) |
| COC(=O)[C@@H]1CC[C@H](C)[C@@H](c2ccc(C)cc2)N1C(=O)c1ccc(C=NO[C@H](C)c2cn([C@H](CO)Cc3ccccc3)nn2)cc1 | 0.279 | 0.402 (inactive) | 0.217 | 0.111 | 0.233 | -0.141 | 0.452 | 1.02 | 0.684 | 0.653 | 0.762 | 1.04 | 0.926 | -0.466 | 0.738 | 0.377 | -0.406 | 0.957 | 0.295 | 0.184 (inactive) |
| COc1ccc(COC(=O)NN=C2C[C@@H](O)[C@@H](O)[C@@H]3[C@@H]4C(=O)N(C5CCCCC5)C(=O)[C@@H]4CC[C@H]23)cc1 | 0.213 | 1.22 (inactive) | -0.365 | -0.28 | 0.262 | -0.0294 | -0.222 | -0.331 | -0.275 | -1.14 | -0.823 | -0.552 | -0.497 | -0.439 | -1.72 | -1.04 | 0.195 | -1.42 | 0.778 | -0.224 (inactive) |
| CCOC(=O)[C@H](Cc1ccccc1)NC(=O)CCC1CC(OC(=O)NCCc2ccc(F)cc2)CC2(CCCC(COC(=O)NCC3CCCCC3)O2)O1 (stereo not given in full) | 0.505 | -0.539 (inactive) | 0.18 | -0.0294 | 0.192 | 0.822 | 0.236 | 1.3 | 0.74 | 1.07 | 0.542 | 0.816 | 0.465 | 0.656 | 0.857 | 0.238 | 0.812 | 1.21 | 0.395 | 0.356 (inactive) |
| O=C1OCCC=C1C(O)CCc1ccccc1 (stereo not given) | -0.561 | 0.149 (inactive) | -0.158 | -0.145 | 0.192 | -0.215 | 0.181 | -0.0924 | 0.575 | -0.0631 | -0.139 | 0.638 | -0.226 | 0.913 | 0.347 | 0.332 | -0.602 | 0.299 | 0.412 | 0.151 (inactive) |
| CC(C)=CCCC(C)=CCON=C1C[C@@H](O)[C@@H](O)[C@@H]2[C@@H]3C(=O)N(C(C)(C)C)C(=O)[C@@H]3CC[C@@H]12 | 0.0038 | -0.204 (inactive) | -0.127 | -0.0859 | -0.0211 | -0.13 | -0.0115 | 0.383 | 0.129 | 0.411 | 0.696 | 0.494 | 0.057 | -0.0293 | 0.307 | 0.247 | -0.872 | 0.351 | 0.269 | 0.421 (inactive) |
| CO[C@@H]1COC(=O)CC=C[C@@H](C)[C@H](OC)COC(=O)[C@@H](C)COC(=O)CC=C[C@H]1C | -0.797 | 0.0068 (inactive) | -0.055 | -0.124 | -0.679 | -0.824 | -0.0936 | -0.983 | 1.47 | -0.423 | -0.227 | -1.38 | -0.482 | -1.39 | 1.18 | 0.867 | 1.2 | 1.24 | -0.839 | -0.798 (inactive) |
| O=C(NN=C1C[C@@H](O)[C@@H](O)[C@@H]2[C@@H]3C(=O)N(C4CCCCC4)C(=O)[C@@H]3CC[C@H]12)OCc1ccccc1 | 0.885 | -0.229 (inactive) | 0.273 | 0.179 | 0.0928 | 0.206 | 0.947 | -0.337 | 0.209 | -0.465 | -0.156 | -0.387 | -0.132 | -0.195 | -0.516 | -0.443 | 0.293 | -0.422 | 0.505 | -0.0704 (inactive) |
